An excerpt weighted towards active compounds, which were near 19% of everything screened.
IL-1B inflam inh – qHTS for Inhibitors of Inflammasome Signaling: IL-1-beta AlphaLISA Primary Screen | THP-1 LPS/ATP IL-1B secretion, AlphaLISA, 16 h; hits give low values | activity change, % at 57.5 µM | actives 4.7% (n = 360,000) | AID 743279, 2014; in the data active = activity change below about -50%; inconclusive = mostly about -30% to -49%
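Secreted IL-1B measured by AlphaLISA bead assay after 16 h compound exposure of THP-1 cells; compounds (final up to 57.5 uM) added 1 h before LPS (250 ng/mL) and ATP (1.25 mM) stimulation; lower signal means less secretion.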
HT1080-NT tox – qHTS for induction of synthetic lethality in tumor cells producing 2HG: qHTS for the HT-1080-NT fibrosarcoma cell line; HT-1080-NT fibrosarcoma viability, CellTiter-Glo ATP luminescence, 48 h; AID 686970, 2013; actives 1.6% (n = 360,000); Potency, µM (doses to about 46.1 µM), for the others: at the top dose activity, negative = less viability, most hits filed as cytotoxic;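 note: NT is the 2HG producing partner of a matched IDH1 knockdown line; potency is the fitted concentration of half-maximal effect; 0% = DMSO-treated cells and -100% = media-only wells without cells; nearly all actives have a fitted effect of over 55% in size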
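Toxicity toward the 2HG-producing NT line was scored as %Activity, normalised to DMSO and no-cell wells, from CellTiter-Glo luminescence after 48 hours' treatment.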
TDP1 cell noCPT – qHTS for Inhibitors of human tyrosyl-DNA phosphodiesterase 1 (TDP1): qHTS in cells in absence of CPT; DT40 Tdp1-/- hTDP1 cells, no CPT, ATP luminescence, 48 h; Potency, µM (series often up to 46.2 µM), for inactives: at the highest dose activity change, negative = growth inhibition, usual class: inhibitors; actives 15% (n = 420,000); AID 686978, 2013; note: potency is the fitted concentration of half-maximal effect; nearly all actives have a fitted effect of over 55% in size
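Luminescent ATP content (CellTiter-Glo) served as the growth readout. Knockout chicken DT40 cells expressing human TDP1 were exposed to compounds without camptothecin for a minimum 48 hr at 37 °C.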
TDP1 cell CPT – qHTS for Inhibitors of human tyrosyl-DNA phosphodiesterase 1 (TDP1): qHTS in cells in presence of CPT; actives 12% (n = 420,000); Potency, µM (titrated, usually from 46.2 µM), without a hit: at the highest dose activity change, negative = growth inhibition, hits mostly inhibitors; chicken DT40 Tdp1-/-;hTDP1 cells + 20 nM CPT, ATP luminescence, 48 h; note: potency is the fitted concentration of half-maximal effect; nearly all actives have a fitted effect of over 55% in size
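Cell growth measured by CellTiter-Glo luminescence after a minimum 48 h, 37 C compound exposure with 20 nM CPT in Tdp1-knockout DT40 cells stably expressing hTDP1, seeded 400/well; qHTS titration format.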
HT1080 IDH1KD tx – qHTS for induction of synthetic lethality in tumor cells producing 2HG: qHTS for the HT-1080-IDH1KD cell line; HT-1080 IDH1 knockdown viability, ATP luminescence, 48 h; Potency, µM (titrated, usually from 46.1 µM), without a hit: at the top dose activity, negative = toxicity, actives largely listed as cytotoxic; actives 2% (n = 360,000); AID 686971, 2013;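 note: potency is the fitted concentration of half-maximal effect; 0% = DMSO wells and -100% = cell-free medium wells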
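% activity derives from luminescence (CellTiter-Glo), normalised to DMSO and no-cell wells. HT-1080-IDH1KD cells, 750/well, had 48 h compound exposure at 37 °C.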
ELG1 repair inh – qHTS screen for small molecules that inhibit ELG1-dependent DNA repair in human embryonic kidney (HEK293T) cells expressing luciferase-tagged ELG1. HEK293T ELG1-luciferase reporter, luminescence, 16 h; DNA damage induced by 5-fluorouridine. Potency, µM (highest dose often 46.1 µM), for inactives: top-dose activity change, negative = inhibition, most hits filed as inhibitors. actives 2.3% (n = 330,000). AID 504467, 2011; note: potency is the fitted concentration of half-maximal effect; nearly all actives have a fitted effect of over 55% in size
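5-Fluorouridine DNA damage + compound/DMSO, 2,000 cells/well, 16 h, 37 °C/5% CO2. ONE-Glo, 30 min RT, luminescence. Readout = decrease in reporter signal.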
An asterisk follows results filed as active; [ ] = another dose, or the depositor's remark. Unless noted, calls come from the whole dose curve; as a rule, active = well fitted curve in the direction sought with a large enough effect; inconclusive = small, poorly fitted or top-dose-only effect, or another doubt; inactive = no such curve, though single readings can be large; an effect the other way counts as inactive or inconclusive. Unless noted, % is set by controls: 0 for no effect and ±100 for the full control effect.

Screening Cc1ccc2[nH]c3c(N4CCN(Cc5ccc6c(c5)OCO6)CC4)ncnc3c2c1 returned ELG1 repair inh 23µM*.
CCS(=O)(=O)N1CCc2cc(C(=O)NCc3ccccc3OC)ccc21 was read as TDP1 cell noCPT inconclusive and TDP1 cell CPT -9%.
COc1cccc(C(=O)Nc2ccccc2C(=O)OCc2cc(=O)n3c4c(sc3n2)CCCC4)c1 was read as TDP1 cell noCPT 16µM* and TDP1 cell CPT inconclusive.
For COc1ccc(OC)c(Nc2nc(=O)c3cccnc3s2)c1 the results were IL-1B inflam inh -6, HT1080-NT tox 0%, TDP1 cell noCPT -21%, TDP1 cell CPT 21µM*, HT1080 IDH1KD tx -2% and ELG1 repair inh -6%.
For CC(=O)Nc1nc2[nH]ccc2c(=O)[nH]1 the results were IL-1B inflam inh -7, HT1080-NT tox 9%, TDP1 cell noCPT -10%, TDP1 cell CPT -6% and HT1080 IDH1KD tx 5%.
Screening Cc1ncc(CN2CCCC(C(=O)Nc3ccc(-c4ccco4)cc3)C2)cn1 (stereo unspecified) returned IL-1B inflam inh -18, HT1080-NT tox 12%, TDP1 cell noCPT -18%, TDP1 cell CPT 2%, HT1080 IDH1KD tx 1% and ELG1 repair inh 6%.
`O=C(NCc1ccc2c(c1)OCO2)Nc1ccc([N+](=O)[O-])cc1` gave IL-1B inflam inh 3, HT1080-NT tox -8%, TDP1 cell noCPT 4.1µM*, TDP1 cell CPT 21µM*, HT1080 IDH1KD tx -24% and ELG1 repair inh inconclusive.
Screening Cc1ccccc1CSc1nc2n(n1)C(c1cccs1)C1=C(CCCC1=O)N2 (stereo unspecified) returned IL-1B inflam inh inconclusive, HT1080-NT tox inconclusive, TDP1 cell noCPT 18µM*, TDP1 cell CPT 21µM*, HT1080 IDH1KD tx inconclusive and ELG1 repair inh -28%.
For COC(=O)CCCC1=CC2=C(c3ccccc3)C(=O)C(C)(OC(=O)C3CCCC3)C(=O)C2=CN1Cc1ccc2c(c1)OCO2 (stereo unspecified) the results were IL-1B inflam inh -29, HT1080-NT tox -12%, TDP1 cell noCPT inconclusive, TDP1 cell CPT 23µM*, HT1080 IDH1KD tx -4% and ELG1 repair inh -21%.
`CC(C)OC(=O)CSc1nnc(COc2ccc([N+](=O)[O-])cc2)n1C` gave IL-1B inflam inh -98*, HT1080-NT tox -1%, TDP1 cell noCPT 4%, TDP1 cell CPT 0%, HT1080 IDH1KD tx -1% and ELG1 repair inh 10%.
For Cc1cccc(OCCCn2ccnc2)c1 the results were IL-1B inflam inh -6, HT1080-NT tox 2%, TDP1 cell noCPT inconclusive, TDP1 cell CPT 21µM*, HT1080 IDH1KD tx -2% and ELG1 repair inh 9%.
`Cc1ccccc1NS(=O)(=O)c1cc(C(=O)N2CCCC2)ccc1C` gave IL-1B inflam inh -7, HT1080-NT tox -9%, TDP1 cell noCPT inconclusive, TDP1 cell CPT -8%, HT1080 IDH1KD tx -11% and ELG1 repair inh 0%.
Screening COc1ccc(-c2csc(NC(=O)c3cccc(N4C(=O)CCC4=O)c3)n2)cc1OC returned IL-1B inflam inh 0, HT1080-NT tox -7%, TDP1 cell noCPT 21µM*, TDP1 cell CPT 4.1µM*, HT1080 IDH1KD tx 3% and ELG1 repair inh inconclusive.
Screening COc1ccc2nc(C)cc(N3CCOCC3)c2c1 returned IL-1B inflam inh 13, HT1080-NT tox 0%[9.24 µM], TDP1 cell noCPT -24%, TDP1 cell CPT -26%, HT1080 IDH1KD tx 7% and ELG1 repair inh inconclusive.
Screening Cc1c(Cl)cccc1NC(=O)CC(c1ccc(F)cc1)N1Cc2ccccc2C1=O (stereo unspecified) returned TDP1 cell noCPT 21µM* and TDP1 cell CPT 23µM*.
`Cc1[nH]n(-c2cccc3ccccc23)c(=O)c1C=Nc1ccc2[nH]c(=O)[nH]c2c1` gave IL-1B inflam inh 22, HT1080-NT tox 13%, TDP1 cell noCPT -14%, TDP1 cell CPT -8%, HT1080 IDH1KD tx 10% and ELG1 repair inh 12%.
`CC(=O)Nc1ccc(CCc2nc3ccccc3[nH]2)cc1` gave IL-1B inflam inh 5, HT1080-NT tox -5%, TDP1 cell noCPT -4%, TDP1 cell CPT -11%, HT1080 IDH1KD tx -4% and ELG1 repair inh inconclusive.
CCOC(=O)c1c(S(=O)(=O)NCC(=O)N(C)Cc2ccccc2)c(C)n(C)c1C was read as TDP1 cell noCPT -13% and TDP1 cell CPT -19%.
`Cn1ncc2c(NCc3ccccc3)ncnc21` gave IL-1B inflam inh 8, HT1080-NT tox 6%, TDP1 cell noCPT inconclusive, TDP1 cell CPT inconclusive, HT1080 IDH1KD tx 9% and ELG1 repair inh -13%.
`COP(=O)(OC)C(Nc1ccc(C)cc1)c1ccc(Br)cc1` (stereo unspecified) gave IL-1B inflam inh -25, HT1080-NT tox -3%, TDP1 cell noCPT -26%, TDP1 cell CPT -6% and HT1080 IDH1KD tx -11%.
For C#Cc1ccc(NC(=O)C2(C)CCN2C(=O)c2cc(C)n(C)n2)cc1 (stereo unspecified) the results were IL-1B inflam inh -5, HT1080-NT tox 4%, TDP1 cell noCPT inconclusive, TDP1 cell CPT inconclusive and HT1080 IDH1KD tx 11%.
For CC(=O)N1CCc2cc(S(=O)(=O)CCC(=O)N(C)c3cc(C)ccc3C)ccc21 the results were IL-1B inflam inh 16, HT1080-NT tox 0%, TDP1 cell noCPT -7%, TDP1 cell CPT -23%, HT1080 IDH1KD tx -4% and ELG1 repair inh -3%.
For COc1cccc(-c2ccc(NC(=O)C3CCCN(Cc4cnn(C)c4C)C3)cc2)c1 (stereo unspecified) the results were IL-1B inflam inh -15, HT1080-NT tox inconclusive, TDP1 cell noCPT inconclusive, TDP1 cell CPT inconclusive, HT1080 IDH1KD tx inconclusive and ELG1 repair inh 15%.
For CC1(C)CC(=O)C=C(Nc2ccc(Br)cc2F)C1 the results were IL-1B inflam inh -81*, HT1080-NT tox 1%, TDP1 cell noCPT -19%, TDP1 cell CPT -26%, HT1080 IDH1KD tx -6% and ELG1 repair inh inconclusive.
CCCCc1ccccc1NC(=S)NC1CCCC1 was read as IL-1B inflam inh -7, HT1080-NT tox -17%, TDP1 cell noCPT 18µM*, TDP1 cell CPT inconclusive, HT1080 IDH1KD tx -12% and ELG1 repair inh 1%.
`COc1cc2c(cc1OC)n(CC(=O)NC1CCCCCC1)n1c(C)cc(=O)nc21` gave IL-1B inflam inh -13, HT1080-NT tox 10%, TDP1 cell noCPT -1%, TDP1 cell CPT -20%, HT1080 IDH1KD tx -1% and ELG1 repair inh 1%.
Screening CC(Oc1ccc2ccccc2c1)C(=O)NNC(=O)Nc1ccccc1F (stereo unspecified) returned IL-1B inflam inh -50*, HT1080-NT tox 7%, TDP1 cell noCPT -8%, TDP1 cell CPT -21%, HT1080 IDH1KD tx -6% and ELG1 repair inh 7%.

Bioassay records: PubChem, National Center for Advancing Translational Sciences (NCATS)
